Experiment [1] can be described thus: Nuclear factor erythroid 2-related factor 2/antioxidant responsive element (Nrf2/ARE) small molecule agonists: qHTS cell viability counter screen in human keratinocytes (AID 1919968; active means well fitted curve in the direction sought with a large enough effect in the repeat runs; an effect the other way counts as inactive or inconclusive; further: nearly all actives have a fitted effect of over 55% in size; further: potency means the concentration at half of the fitted maximal effect). A digest of the protocol: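 Cells of the KeratinoSens line were plated at 1,500 per well and left for 5 h before compound transfer from DMSO stocks. After a 23 h incubation (37 C, 5% CO2), CellTiter-Fluor was added. Signal was taken as fluorescence intensity 1 h later.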
(In general: qHTS replaces the single test concentration by a dilution series.)

Experiment [2] is described as follows: Nuclear factor erythroid 2-related factor 2/antioxidant responsive element (Nrf2/ARE) small molecule agonists: luciferase reporter gene qHTS assay in human keratinocytes (AID 1919969). Further: nearly all actives have a fitted effect of over 35% in size. Further: potency means the concentration at half of the fitted maximal effect. A general note: Reporter assays use an easily measured gene product as a stand-in for the process of interest.
The target in experiment [3] is Gonadotropin-releasing hormone receptor (Homo sapiens) (UniProt P30968). In words: Human gonadotropin-releasing hormone receptor (GnRHR) small molecule agonists, calcium flux assay in GnRHR-HEK293 cells (AID 1920063). Further: nearly all actives have a fitted effect of over 35% in size. A digest of the protocol:
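Compounds dissolved in DMSO are pin-transferred onto dye-loaded GnRHR-HEK293 cells, which were seeded 18 h before at 37 C/5% CO2. Calcium signal is read as fluorescence intensity at 1 s intervals for 3 min.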

For experiment [4], the target named is KiSS-1 receptor (Homo sapiens) (UniProt Q969F8). Briefly: Human kisspeptin (KISS1R) small molecule agonists, calcium flux assay in KISS1R-HEK293 cells (AID 1920064; active means well fitted curve in the direction sought with a large enough effect in the repeat runs; an effect the other way counts as inactive or inconclusive). A digest of the protocol: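 Cell line: HEK293, stable human KISS1R. Dye loading 1 h at 37 C after 18 h culture. Read: kinetic fluorescence, 480/540 nm, 3 min at 1 s intervals.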
KiSS-1 receptor (Homo sapiens), sequence (Q969F8 whole entry, looked up): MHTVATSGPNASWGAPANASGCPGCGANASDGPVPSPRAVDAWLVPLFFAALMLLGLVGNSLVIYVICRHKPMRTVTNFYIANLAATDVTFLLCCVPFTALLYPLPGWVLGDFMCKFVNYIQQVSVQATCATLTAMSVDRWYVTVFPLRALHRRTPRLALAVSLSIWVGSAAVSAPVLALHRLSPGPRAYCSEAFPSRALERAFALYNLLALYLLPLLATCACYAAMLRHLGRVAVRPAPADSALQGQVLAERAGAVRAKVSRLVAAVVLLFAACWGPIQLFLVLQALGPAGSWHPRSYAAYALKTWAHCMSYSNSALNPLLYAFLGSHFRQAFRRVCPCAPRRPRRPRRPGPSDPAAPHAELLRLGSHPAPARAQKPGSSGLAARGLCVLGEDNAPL
(In general: Calcium flux is commonly read through the fluorescence of an indicator in the cells.)

Experiment [5] can be described thus: G protein-coupled receptor (GPCR) small molecule agonists, calcium flux assay: HEK293 wild type cell line counter screen (AID 1920065). A digest of the protocol:
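Tox21 10K compounds, 15 concentrations each in triplicate, pin-transferred in DMSO onto dye-loaded cells; kinetic read at 480/540 nm for 3 min, 1 s intervals.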

Experiment [6] is described as follows: p53 small molecule agonists, cell-based qHTS assay with human liver microsomes (AID 1963577). A digest of the protocol:
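p53RE-bla reporter cells were pre-incubated 5 h at 37 C, then treated with compounds plus human liver microsomes (0.5 mg/mL final) and NADPH (0.5 mg/mL final) for 16 h at 37 C. Beta-lactamase activity was read by LiveBLAzer fluorescence after 2 h at room temperature.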

Experiment [7] in a line: p53 small molecule agonists, cell-based qHTS assay with rat liver microsomes (AID 1963578). A digest of the protocol: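 p53RE-bla cells were exposed to compounds together with rat liver microsomes (0.5 mg/mL final) and NADPH (0.5 mg/mL final) for 16 h at 37 C, then read by LiveBLAzer beta-lactamase fluorescence after 2 h at room temperature.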
Experiment [8] in a line: p53 small molecule agonists, cell-based qHTS assay with human liver microsomes: qHTS cell viability counter screen (AID 1963579). Further: nearly all actives have a fitted effect of over 45% in size. A digest of the protocol: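 p53RE-bla cells (4,000/well) were pre-incubated 5 h at 37 C, then given compounds in DMSO plus human liver microsomes (0.5 mg/mL final) and NADPH (0.5 mg/mL final) for 16 h at 37 C. Viability was read by CellTiter-Glo luminescence.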

Experiment [9] in a line: p53 small molecule agonists, cell-based qHTS assay with rat liver microsomes: qHTS cell viability counter screen (AID 1963580). Further: nearly all actives have a fitted effect of over 45% in size. A digest of the protocol:
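After the beta-lactamase ratio was read, CellTiter-Glo was added to the same wells and luminescence measured at 30 min; cells had been treated 16 h at 37 C with compounds, rat liver microsomes and NADPH (0.5 mg/mL final each).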

Experiment [10] can be described thus: p53 small molecule agonists, cell-based qHTS assay (AID 1963582; active means well fitted activation curve with a large enough effect in the signal ratio in the repeat runs, not every such curve was filed as active; the % refers to the signal ratio). A digest of the protocol: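 16 h compound exposure (37 C) of p53 response element–bla cells, preceded by 5 h recovery at 37 C/5% CO2; read-out via LiveBLAzer B/G FRET substrate, 2 h RT, fluorescence intensity.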
Experiment [11] deals with 5-hydroxytryptamine receptor 2A (Homo sapiens) (UniProt P28223). Briefly: 5-hydroxytryptamine receptor 2A (HTR2A) small molecule antagonists, cell-based qHTS assay (AID 1963586). Further: nearly all actives have a fitted effect of over 45% in size. A digest of the protocol:
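CHO cells stably expressing human HTR2A were plated for 18 h at 37 C, then loaded with calcium dye for 1 h. Compounds were preincubated 5 min at room temperature before DOI (4 nM solution) was added. Kinetic fluorescence was read for 3 min.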

Experiment [12] shares this target. In words: 5-hydroxytryptamine receptor 2A (HTR2A) small molecule agonists, cell-based qHTS assay (AID 1963587). Further: nearly all actives have a fitted effect of over 30% in size. A digest of the protocol:
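CHO cells stably expressing human HTR2A, plated 18 h, loaded with calcium dye 1 h at 37 C. Agonist mode: compounds added and intracellular calcium fluorescence recorded kinetically for 2 min at 1 sec intervals.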

The target in experiment [13] is Muscarinic acetylcholine receptor M1 (Homo sapiens) (UniProt P11229). Briefly: Cholinergic receptor muscarinic 1 (CHRM1) small molecule antagonists, cell-based qHTS assay (AID 1963588). Further: nearly all actives have a fitted effect of over 40% in size. A digest of the protocol:
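Compounds were tested at 15 concentrations in three independent runs. Dye-loaded CHRM1-CHO cells were exposed 5 min at room temperature before stimulation by acetylcholine added at 50nM. Intracellular calcium was read kinetically on FDSS for 3 min.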

The target is the same in experiment [14]. Briefly: Cholinergic receptor muscarinic 1 (CHRM1) small molecule agonists, cell-based qHTS assay (AID 1963589). Further: nearly all actives have a fitted effect of over 35% in size. A digest of the protocol:
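Homogeneous fluorescence calcium flux, agonist mode. Human M1-expressing CHO cells; compound dosed at 15 concentrations, three independent runs; signal sampled every 1 sec.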

The nature of experiment [15]: cAMP Responsive Elements (CRE) small molecule agonists, cell-based qHTS assay (AID 1963590). A digest of the protocol:
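HEK 293T cells stably bearing CRE-bla were plated at 2,000 cells per well and rested 18 h. Compounds, positive controls or DMSO were added for 3 h at 37 C. LiveBLAzer B/G substrate was then loaded for 2 h at room temperature.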

Experiment [16] is described as follows: cAMP Responsive Elements (CRE) small molecule antagonists, cell-based qHTS assay (AID 1963591; active means well fitted inhibition curve with a large enough effect in the signal ratio in the repeat runs, not every such curve was filed as active; the % refers to the signal ratio). A digest of the protocol:
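First, CRE-bla HEK293T cells settled 18 h at 37 C. Next, compound and 0.25 uM final NKH477 were applied for 3 h. Last, LiveBLAzer B/G substrate was loaded for 2 h at room temperature.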

Experiment [17] concerns the target Beta-2 adrenergic receptor (Homo sapiens) (UniProt P07550). In words: Adrenergic beta2 receptor (ADRB2) small molecule antagonists, cell-based qHTS assay (AID 1963592). Further: series mostly up to about 92 µM; nearly all actives have a fitted effect of over 50% in size. A digest of the protocol: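 Assay format: CHO-ADRB2 cells, 18-20hr seeding at 37C/5% CO2, then compound plus 1nM isoproterenol agonist mix for 0.5hr RT. Homogeneous time-resolved fluorescence cAMP detection after 1hr, expressed as 665/615 nm ratio.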

Experiment [18] addresses D(2) dopamine receptor (Homo sapiens) (UniProt P14416). In words: Dopamine D2 receptor (DRD2) small molecule agonists, cell-based qHTS assay (AID 1963594). Further: nearly all actives have a fitted effect of over 35% in size. A digest of the protocol: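 HEK293 cells stably expressing human DRD2, pre-treated with PDE inhibitor Ro20-1724 (0.1 mM final) and compound 10 min at room temperature, then stimulated with NKH477 (200nM […]) for 30 min. cAMP read by HTRF (665/620 nm).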

Experiment [19] shares this target. Briefly: Dopamine D2 receptor (DRD2) small molecule antagonists, cell-based qHTS assay (AID 1963595; active means well fitted inhibition curve with a large enough effect in the signal ratio in the repeat runs, with a control signal flat; the % refers to the signal ratio). A digest of the protocol: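 HEK293 cells stably expressing DRD2, preincubated with 0.1 mM Ro20-1724 and compounds 10 min, were stimulated with 200 nM NKH477 plus 12 nM quinpirole for 30 min at room temperature; cAMP measured by HTRF (665/620 nm).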
Experiment [20] is described as follows: p53 small molecule agonists, cell-based qHTS assay: qHTS cell viability counter screen (AID 1963581). Further: nearly all actives have a fitted effect of over 45% in size. A digest of the protocol:
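ATP content measured by luminescence in HCT-116 p53RE-bla cells treated 16 h at 37 C, same wells as the reporter screen.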

Where “and” joins values, the source holds several entries; their conditions need not be identical. Equal entries are not always repeated. Inconclusive results are not listed. Some structures have more than one record in an assay (separate samples or runs), and their calls can disagree. Calls of active or inactive are those of the source. Unless noted, the call rests on the fitted dose curve.

5-hydroxytryptamine receptor 2A (Homo sapiens), sequence (P28223 whole entry, looked up): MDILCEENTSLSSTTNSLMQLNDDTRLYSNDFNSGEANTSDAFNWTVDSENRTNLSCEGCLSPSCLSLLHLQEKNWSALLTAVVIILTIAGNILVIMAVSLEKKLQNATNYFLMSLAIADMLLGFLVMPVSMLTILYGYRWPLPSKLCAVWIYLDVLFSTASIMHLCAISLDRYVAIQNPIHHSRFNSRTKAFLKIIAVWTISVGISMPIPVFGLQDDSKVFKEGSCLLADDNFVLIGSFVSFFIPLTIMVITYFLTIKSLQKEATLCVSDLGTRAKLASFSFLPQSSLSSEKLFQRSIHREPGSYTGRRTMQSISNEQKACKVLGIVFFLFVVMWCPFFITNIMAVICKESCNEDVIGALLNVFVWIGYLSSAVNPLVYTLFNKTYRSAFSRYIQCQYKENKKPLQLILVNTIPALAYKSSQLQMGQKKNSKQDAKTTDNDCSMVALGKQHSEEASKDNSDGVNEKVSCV
D(2) dopamine receptor (Homo sapiens), sequence (P14416 whole entry, looked up): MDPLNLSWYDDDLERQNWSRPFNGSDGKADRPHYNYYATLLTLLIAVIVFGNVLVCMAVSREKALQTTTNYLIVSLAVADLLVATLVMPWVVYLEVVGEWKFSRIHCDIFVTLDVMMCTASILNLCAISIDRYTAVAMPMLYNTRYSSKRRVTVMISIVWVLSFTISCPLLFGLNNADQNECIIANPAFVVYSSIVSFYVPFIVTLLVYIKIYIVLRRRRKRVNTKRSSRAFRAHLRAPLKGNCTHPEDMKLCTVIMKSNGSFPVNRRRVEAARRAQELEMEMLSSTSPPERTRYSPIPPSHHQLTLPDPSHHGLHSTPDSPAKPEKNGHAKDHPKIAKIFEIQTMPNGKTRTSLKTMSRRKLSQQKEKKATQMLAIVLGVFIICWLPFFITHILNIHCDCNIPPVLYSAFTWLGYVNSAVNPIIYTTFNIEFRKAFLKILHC
Beta-2 adrenergic receptor (Homo sapiens), sequence (P07550 whole entry, looked up): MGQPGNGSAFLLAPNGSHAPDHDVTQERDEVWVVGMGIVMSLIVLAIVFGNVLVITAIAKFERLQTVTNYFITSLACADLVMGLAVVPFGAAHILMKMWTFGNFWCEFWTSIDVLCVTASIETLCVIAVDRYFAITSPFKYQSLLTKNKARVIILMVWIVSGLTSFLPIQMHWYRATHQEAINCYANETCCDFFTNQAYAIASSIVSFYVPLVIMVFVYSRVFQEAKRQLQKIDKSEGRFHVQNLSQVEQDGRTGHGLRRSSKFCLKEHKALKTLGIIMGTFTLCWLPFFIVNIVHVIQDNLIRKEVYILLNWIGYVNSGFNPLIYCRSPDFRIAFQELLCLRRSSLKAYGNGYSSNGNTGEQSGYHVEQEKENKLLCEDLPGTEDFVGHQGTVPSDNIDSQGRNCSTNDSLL
Gonadotropin-releasing hormone receptor (Homo sapiens), sequence (P30968 whole entry, looked up): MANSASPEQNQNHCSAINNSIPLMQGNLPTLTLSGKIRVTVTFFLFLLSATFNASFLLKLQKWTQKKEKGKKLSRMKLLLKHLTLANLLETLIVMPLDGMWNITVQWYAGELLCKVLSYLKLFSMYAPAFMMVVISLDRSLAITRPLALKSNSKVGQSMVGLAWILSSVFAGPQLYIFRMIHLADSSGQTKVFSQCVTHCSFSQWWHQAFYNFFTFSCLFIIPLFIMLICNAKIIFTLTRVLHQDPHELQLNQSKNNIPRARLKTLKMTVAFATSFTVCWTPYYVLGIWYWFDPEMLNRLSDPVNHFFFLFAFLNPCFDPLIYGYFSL
Muscarinic acetylcholine receptor M1 (Homo sapiens), sequence (P11229 whole entry, looked up): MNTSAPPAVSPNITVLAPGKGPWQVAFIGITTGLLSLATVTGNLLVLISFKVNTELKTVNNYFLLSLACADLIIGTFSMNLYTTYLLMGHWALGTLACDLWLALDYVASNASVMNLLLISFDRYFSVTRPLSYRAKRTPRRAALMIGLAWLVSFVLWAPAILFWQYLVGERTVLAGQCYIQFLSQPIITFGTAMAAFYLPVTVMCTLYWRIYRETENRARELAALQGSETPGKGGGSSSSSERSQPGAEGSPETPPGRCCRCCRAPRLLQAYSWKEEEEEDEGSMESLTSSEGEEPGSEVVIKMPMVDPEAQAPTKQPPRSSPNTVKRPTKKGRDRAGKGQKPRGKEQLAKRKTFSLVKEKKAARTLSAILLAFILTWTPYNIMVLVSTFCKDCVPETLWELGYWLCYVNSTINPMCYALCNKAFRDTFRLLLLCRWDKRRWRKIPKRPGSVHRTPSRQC

For the compound `CC(CCC(=O)O)(c1ccc(O)cc1)c1ccc(O)cc1`, the Potency result in [1], in experiment [2], in experiment [3], in [4], in [5] and in [6] was “inactive” throughout. The Potency result in [7], in experiment [8], in [9], in [10], in experiment [11] and in experiment [12] was “inactive” in each case. The Potency result in [13], in experiment [14], in experiment [15], in experiment [16], in [17] and in experiment [18] was “inactive” each time. The Potency entry in experiment [19] was “inactive”.

On to `CC(=O)Nc1ccc(C(=O)CCl)cc1`, for which the Potency entry is “inactive and 27.3 µM (active)” in experiment [1]; 54.8 µM (active) and 9.69 µM (active) in experiment [2]. Besides, the Potency entry in [3], in experiment [4], in experiment [5], in experiment [6], in [7] and in [8] was “inactive” in each case. The Potency result in [9], in experiment [20], in experiment [11], in experiment [12], in experiment [13] and in [14] was “inactive” in each case. Also, the Potency entry in experiment [16], in experiment [17], in experiment [18] and in experiment [19] was “inactive” throughout.

On to `NC(=O)NO`, for which the Potency result in experiment [1], in experiment [2], in [3], in experiment [4], in [5] and in [6] was “inactive” throughout. The Potency entry in experiment [7], in experiment [8], in experiment [9], in experiment [20], in experiment [10] and in experiment [16] was “inactive” each time. Further, the Potency result in experiment [18] and in [19] was “inactive” in each case.

With `CC(=O)C1=C(C)[C@@H]2C[C@@]3(C1)[C@H](C)CC[C@H]3C2(C)C`, the Potency entry in experiment [1], in [2], in experiment [3], in experiment [4], in [5] and in experiment [6] was “inactive” each time. Further, the Potency entry in experiment [7], in [8], in experiment [9], in experiment [10], in experiment [11] and in experiment [12] was “inactive” each time. Besides, the Potency entry in [13], in experiment [14], in experiment [15], in experiment [16], in [17] and in experiment [18] was “inactive” throughout. The Potency entry in experiment [19] is “inactive”.

With `O=C(O)c1ccc(O)cc1`, the Potency result in [1], in experiment [2], in experiment [3], in experiment [4], in [5] and in experiment [6] was “inactive” in each case. The Potency result in experiment [7], in experiment [8], in [9], in [10], in [11] and in experiment [12] was “inactive” each time. Moreover, the Potency result in experiment [13], in experiment [14], in experiment [15], in experiment [16], in [17] and in experiment [18] was “inactive” throughout. Also, the Potency result in experiment [19] is “inactive”.

Consider `COc1cc(OC)c(C(=O)CCCN2CCCC2)c(OC)c1`, for which the Potency entry in experiment [1], in experiment [2], in experiment [3], in experiment [4], in [5] and in [6] was “inactive” throughout. Besides, the Potency entry in [7], in experiment [8], in [9], in [20], in experiment [15] and in experiment [16] was “inactive” each time. Besides, in [18], the Potency result was “inactive”.

Take `CCCCCCCCC/C=C/CC1CC(=O)OC1=O` (centres undefined): the Potency result in experiment [1], in experiment [2], in [3], in experiment [4], in experiment [5] and in experiment [6] was “inactive” throughout. Besides, the Potency entry in experiment [7], in experiment [8], in experiment [9], in experiment [20], in experiment [12] and in [13] was “inactive” in each case. Besides, the Potency entry in experiment [14], in [15], in experiment [16], in [17], in experiment [18] and in experiment [19] was “inactive” each time.

For the compound `CC(=O)OC/C=C(C)/C=C/C=C(C)/C=C/C1=C(C)CCCC1(C)C`, the Potency entry in experiment [1], in [3], in experiment [4], in experiment [5], in experiment [6] and in experiment [7] was “inactive” each time. Besides, the Potency entry in [8], in [9], in experiment [20], in experiment [11], in experiment [12] and in experiment [13] was “inactive” throughout. Besides, the Potency entry in experiment [14], in experiment [15], in [16], in experiment [17], in experiment [18] and in [19] was “inactive” in each case. Moreover, the Potency in experiment [2] was 66.9 µM (active) and 54.5 µM (active) and 29.8 µM (active).

These data come from PubChem BioAssay (Tox21).
